In the library only some 4.2% were active in any assay of this set; here they are far more common.
CCHFV vOTU inh = CCHFV vOTU protease inhibition. inhibition, % at 11.5 µM. 0.55% of 370,000 active. Pep-AMC fluorescence
FBA Mtb inh = inhibits M. tuberculosis FBA enzyme | P9WQA3 | purified M. tuberculosis FBA, fluorescence read-out | inhibition, % at 1 µM | 2.3% of 360,000 active; in the data active means inhibition above about 27%
Target sequence (P9WQA3 whole entry, looked up): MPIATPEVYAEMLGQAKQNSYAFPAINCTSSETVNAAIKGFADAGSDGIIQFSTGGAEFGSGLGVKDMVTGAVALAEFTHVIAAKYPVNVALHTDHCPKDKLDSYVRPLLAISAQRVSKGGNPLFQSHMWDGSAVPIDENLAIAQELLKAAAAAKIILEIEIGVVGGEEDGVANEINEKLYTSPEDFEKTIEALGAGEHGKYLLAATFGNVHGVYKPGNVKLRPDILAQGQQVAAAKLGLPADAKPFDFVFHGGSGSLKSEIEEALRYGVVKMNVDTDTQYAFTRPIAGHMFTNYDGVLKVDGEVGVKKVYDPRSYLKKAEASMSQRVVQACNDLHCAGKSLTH
Mtb bLac sens = beta-lactam sensitization of Mtb H37Rv; M. tuberculosis H37Rv growth with meropenem, percent inhibition; 0.27% of 330,000 active; AID 434955; inhibition, % at 25 µM; call rule not given here;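 further: growth measured after seven days incubation then overnight dye step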
RecA splice inh = blocks M. tuberculosis RecA intein splicing; P9WHJ3; 0.75% of 290,000 active; cell-free RecA intein splicing, fluorescence; inhibition, % (concentration not given with the values); in the data active means inhibition above about 30%
GDH-TPI inh = counter-screen for M. tuberculosis FBA inhibitors: GDH-TPI coupled enzymes | GDH-TPI coupled enzyme counterscreen, NADH absorbance | inhibition, % at 4.8 µM | 1.2% of 360,000 active | AID 588335
GFP chromophore = counter-screen GFP chromophore formation inhibition. shares compounds with RecA splice inh. cell-free GFP chromophore formation, fluorescence. EC50, µM. 83% of 2,100 active. AID 434968; call rule not given here
Numbers stand for hits; – = inactive; · = no result given. Unless noted, no stated cut-off is given here; in the data, active means inhibition above about 30%; inactive means the rest.

SMILES | CCHFV vOTU inh | FBA Mtb inh | Mtb bLac sens | RecA splice inh | GDH-TPI inh | GFP chromophore
COc1ccc(CN(CCC(c2ccccc2)c2ccc(OC(C)C)cc2)C(=O)CCl)cc1OC (stereo not given) | – | – | – | 83 | – | 0.4
Cc1cccc(C)c1-n1cccc1/C=C1\SC(=S)N(c2cccc(C(=O)O)c2)C1=O | – | – | – | 33 | – | 11
Cc1cc(C)c(S(=O)(=O)Nc2cc(SCC(=O)O)c(O)c3ccccc23)cc1C | · | · | – | 97 | · | 0.87
Cc1cccc(COCC(CC(C)C)N2CCN(C(=O)c3ccc(C(C)(C)C)cc3)CCC2=O)c1 (stereo not given) | – | – | – | – | – | ·
COC(=O)c1ccc(Cn2ccc3ccc(-c4ccc5ccn(C(=O)C6CCCCC6)c5c4)cc32)cc1 | – | · | · | · | · | ·
CC1=NN(c2ccccc2)C(=O)/C1=C\c1cn(CCC#N)nc1-c1ccc(Cl)cc1 | – | – | – | 37 | – | 10
C#CCCCN([C@@H](CC(C)C)C(=O)OC)S(=O)(=O)c1ccccc1Br | – | · | · | · | · | ·
Cc1ccc(-c2nnc(SCC(=O)NNC(=S)Nc3ccccc3)n2C2CCCCC2)cc1 | – | · | · | · | · | ·
Cc1ccc(C2C(C#N)=C(N)Oc3n[nH]c(-c4cccnc4)c32)o1 (stereo not given) | – | – | – | 53 | – | 38
Cc1ccc(-n2nc(CC#N)c(C#N)c2N)cc1 | – | – | – | – | – | ·
CN1CCC(=NNC(=O)c2cn(-c3ccccc3)nc2-c2ccccc2)CC1 | – | – | – | – | – | ·
O=C(c1cc(-c2ccc(Cl)cc2)nc2ccccc12)N1CCN(c2ncccn2)CC1 | – | · | · | · | · | ·
O=C(CSc1ncnc2c1nnn2-c1ccc(F)cc1)NCC1CCCO1 (stereo not given) | – | – | – | 38 | – | 8.9
N#CC1=C(N)Oc2n[nH]c(-c3cccs3)c2C1c1cccs1 (stereo not given) | – | – | – | 79 | – | 11
Cc1ccc(Sc2ccc(NC(=O)CCl)cc2)cc1C | – | – | – | 66 | – | 7.3
CCOC(=O)c1c(OCC)[nH]c2c1cc(O)c1ccccc12 | – | – | – | 95 | – | 4.3
O=C(COc1ccc(Br)cc1Cl)NC1CCN(Cc2ccccc2)CC1 | – | – | – | – | – | ·
OC(c1ccccc1)(c1ccccc1)C1CCN(CCCNc2ccc(C(F)(F)F)cc2)CC1 | – | · | · | · | · | ·
CC(C)(C)Nc1nc(Cl)nc(N(C#N)CN2C(=O)c3ccccc3S2(=O)=O)n1 | – | – | – | 51 | – | 39
COC(=O)[C@]12C[C@H](CC(=O)NCc3cccc4ccccc34)C(=O)N(Cc3cccc4ccccc34)C1=C[C@H](C1CCCC1)O[C@@H]2C | – | · | · | · | · | ·
Cn1ccnc1CN1CCC[C@]2(CC[C@H](CCC#N)O2)C1 | – | · | · | · | · | ·
COc1cc(/C=C2\C(=O)N(c3ccc(NC(C)=O)cc3)N=C2c2ccccc2)ccc1O | – | – | – | 83 | – | –
O=C(CN1C(=O)C2(OCCCO2)c2ccccc21)NCc1ccc(F)cc1 | – | · | · | · | · | ·
O=C(Nc1ccc(Cl)c(Cl)c1)Nc1ccccc1NS(=O)(=O)c1cccs1 | – | – | – | 31 | – | –
CC(Oc1ccccc1Cl)C(=O)Nc1ccc(S(=O)(=O)Nc2nccs2)cc1 (stereo not given) | – | – | – | – | – | ·
SMILES | CCHFV vOTU inh | FBA Mtb inh | Mtb bLac sens | RecA splice inh | GDH-TPI inh | GFP chromophore
C#CCOc1ccc(/C=C2/C(=O)N(c3ccc(S(N)(=O)=O)cc3)N=C2C)cc1OC | – | – | · | · | – | ·
NS(=O)(=O)c1ccc(N=Cc2c(O)c3ccccc3oc2=O)cc1 | – | – | – | 37 | – | –
COC(=O)c1ccc(C(=O)OC)c(-n2c(=O)c3ccccc3c3ccccc3c2=O)c1 | – | – | – | 40 | – | 25
COc1cc(C2C(C#N)=C(N)Oc3n[nH]c(-c4cccnc4)c32)cc(Br)c1O (stereo not given) | – | – | – | 81 | – | 14
Cc1ccc(C)c(Sc2ccc(NC(=O)CCl)cc2)c1 | – | · | – | 91 | · | 7
O=C(COc1ccc(F)cc1)Nc1nc(-c2ccccn2)cs1 | – | – | – | – | – | ·
N#CC1=C(N)Oc2n[nH]c(-c3cccs3)c2C1c1ccccc1C(=O)O (stereo not given) | – | – | – | 76 | – | 12
CCOc1ccc(CN2CCN(CC3=Cc4cccc(OC)c4OC3)CC2CCO)cc1 (stereo not given) | – | – | – | 42 | – | –
COCc1cc(C)n(CC(=O)Nc2ccccc2OC)c(=O)c1C#N | – | – | – | – | – | ·

Screening results (PubChem BioAssay)
